Compound activity from PubChem.
Sampled rows, rich in hits. Any-hit rate of the full collection: about 3.3%.
M18AAP inhibitor – blocks P. falciparum M18 aspartyl aminopeptidase; recombinant PfM18AAP, H-Glu-NHMec fluorogenic cleavage; inhibition, % at 7.35 µM; hit rate 1.2% among 290,000;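 active means inhibition above the campaign mean inhibition over all tested compounds plus 3 SD, cut at about 28% in these data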;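 further: 0% = plate median of test compound wells and 100% = 2 mM ZnCl2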
MBD2 DNA inh – blocks human MBD2 binding to methylated DNA; Q9UBB5; hit rate 0.31% among 370,000; TR-FRET, MBD2 binding to methylated oligonucleotide; inhibition, % at 4.4 µM; AID 686964; in the data active means inhibition above about 13%
PfG6PD inh – PfG6PD (Plasmodium falciparum) enzyme inhibition; PfGluPho enzyme, NADPH resazurin-diaphorase fluorescence; inhibition, % at 20 µM; hit rate 0.78% among 350,000; AID 504690;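 active means inhibition reaching at least a set limit at 20 µM in the primary screen, cut at about 59% in these data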;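 further: 0% = DMSO wells with substrate and 100% = DMSO wells lacking glucose-6-phosphate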
UHRF1 binding – UHRF1 methyl-DNA binding inhibition | Q96T88 | UHRF1 binding to methylated oligo, TR-FRET | inhibition, % at 4.4 µM | hit rate 0.75% among 370,000 | AID 687016; in the data active means inhibition above about 21%;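 further: UHRF1 SRA domain binding a hemimethylated CpG hairpin DNA probe; 0% = median of test compound wells and 100% = reference inhibitor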
PRMT1 inh – blocks human protein arginine methyltransferase 1; Q99873; hit rate 1.3% among 370,000; AID 652257; recombinant PRMT1, activity-based probe fluorescence polarization; inhibition, % at 2.79 µM;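 active means inhibition above about 21% made by adding two undisclosed values, limit read from the data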
Target sequence (Q99873 whole entry, looked up): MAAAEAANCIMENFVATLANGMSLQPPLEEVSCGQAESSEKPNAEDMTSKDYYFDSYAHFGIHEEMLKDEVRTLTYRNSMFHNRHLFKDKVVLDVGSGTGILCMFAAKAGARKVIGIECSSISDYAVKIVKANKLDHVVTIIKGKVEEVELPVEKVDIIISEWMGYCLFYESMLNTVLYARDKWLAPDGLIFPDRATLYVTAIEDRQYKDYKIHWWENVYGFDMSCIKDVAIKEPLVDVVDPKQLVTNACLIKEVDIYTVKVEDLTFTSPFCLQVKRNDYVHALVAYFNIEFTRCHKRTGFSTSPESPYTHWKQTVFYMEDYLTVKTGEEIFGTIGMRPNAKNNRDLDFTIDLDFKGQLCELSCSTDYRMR
* = called active by the depositor; . = no result given.

SMILES	M18AAP inhibitor	MBD2 DNA inh	PfG6PD inh	UHRF1 binding	PRMT1 inh
Cc1ccc(-c2nc(N)n(C(=O)c3cccs3)n2)cc1	-2	.	18	.	.
CC(C)CCOCC(O)CCC(=O)NNC(=S)Nc1ccccc1 (stereo not drawn)	8	1	-10	-3	-1
CCOC(=O)[C@@]12CCCC=C1N(CCc1ccc(Cl)cc1)C(=O)[C@H]2CC(=O)N1CCC(c2ccccc2)CC1	.	-10	.	-4	-7
C/C(=N/NC(=O)CSc1nc2ccccc2n1C)c1ccco1	1	-5	-6	83*	-2
CC1CCCN(S(=O)(=O)c2ccc(C(=O)Nc3nnc(C4CC4)o3)cc2)C1 (stereo not drawn)	-4	1	-28	-2	1
Cc1cccc(-c2cccc3c4c([nH]c23)[C@@H]2C[C@H](N(C)C(=O)c3ccccc3C)[C@H]([C@H](C)O)CN2CC4)c1	.	1	.	-2	-7
O=C(NC(=S)NNC(=O)c1ccccc1F)c1cccnc1	29*	6	-8	2	6
COc1cccc(CN2CCC(C(=O)Nc3ccc(-c4cccc(C)c4)cc3)CC2)c1O	13	9	19	71*	0
O=C(O)c1cc(S(=O)(=O)Nc2ccc3oc(=O)sc3c2)ccc1O	51*	1	-6	2	86*
Cc1cc(O)cc(=O)n1-c1ccc(OC(F)F)cc1	.	3	.	3	-3
CCC(C)N(C(=O)CCC(=O)Nc1cc(C)on1)C(C(=O)NC(C)(C)C)c1ccccc1Cl (stereo not drawn)	1	2	3	0	1
CC(Sc1ccccc1)C(=O)NNC(=O)c1ccncc1 (stereo not drawn)	.	-2	-13	0	21*
COC(=O)C1=NNC2C(=O)N(C3CCCCC3)C(=O)C12 (stereo not drawn)	2	11	5	26*	6
O=C(C1CCCN1S(=O)(=O)c1ccc(Cl)s1)N1CCN(c2ccccc2)CC1 (stereo not drawn)	.	-3	.	-1	-1
CN(C)c1ccc(C(=O)Nc2nc3c(s2)CCCC3)cc1	11	0	55	1	3
O=C(CSC1=NS(=O)(=O)c2ccccc21)Nc1ccccc1	-8	1	38	0	63*
CCOc1cc(CNc2ccc(O)cc2)ccc1OCc1ccc(Cl)cc1Cl	14	.	88*	.	.
O=C(OCC(=O)N1CCc2ccccc21)c1ccccc1F	-1	2	-9	4	-2
COCCNC(=S)N(C)[C@H]1C[C@H]2c3[nH]c4c(-c5ccc6c(c5)OCO6)cccc4c3CCN2C(=O)[C@H]1[C@H](C)O	.	-2	.	0	2
CC1CCOC(c2coc3ccccc3c2=O)O1 (stereo not drawn)	-1	2	-12	0	-1
CCN(CC)C(=S)SC1=CCS(=O)(=O)C1	7	7	8	26*	-1
CCCCN(Cc1cc2cc(OC)ccc2[nH]c1=O)C(=O)c1ccco1	-2	6	-4	3	24*
COc1cccc(C2CC(=O)N3CN(c4ccccc4F)CSC3=C2C#N)c1 (stereo not drawn)	15	3	83*	-1	7
Cc1cc(C)n2cc(CSc3nnc(N)s3)nc2n1	5	7	-8	22*	9
CC(C(=O)Oc1ccc2c(c1)OCO2)N1C(=O)c2ccccc2C1=O (stereo not drawn)	23	.	.	.	.
SMILES	M18AAP inhibitor	MBD2 DNA inh	PfG6PD inh	UHRF1 binding	PRMT1 inh
NC(=S)N/N=C/c1ccc(/C=N/NC(N)=S)cc1	15	-8	-7	-1	13
O=C(O)c1cn(-c2ccc(F)cc2)c2cc(Cl)c(F)cc2c1=O	-2	-1	-14	28*	-1
Cc1nc(C)c(CCNC(=O)c2ccccc2Br)s1	-3	-1	5	21*	21
CN(C)c1ccc2c(c1)OC(N)=C(C#N)C2c1cccc(F)c1 (stereo not drawn)	30*	.	17	.	.
O=C(/C(=C/c1ccccc1)n1cncn1)c1ccc(Cl)cc1Cl	54*	-6	6	-2	-2
CC1(OC(=O)CCc2ccccc2)C(=O)C=C2C=C(c3ccc(C#N)cc3)N(CC3CC3)C=C2C1=O (stereo not drawn)	.	-4	40	-3	5
CN1c2ccsc2C(O)=C(C(=O)Nc2ccccc2)S1(=O)=O	6	4	6	4	2
N#CCCOC1(C#CCN2CCCC2)CCCCC1	0	6	-4	5	8
CC(=O)NC1C(=O)N(CCN2CCOCC2)c2ccc(F)cc21 (stereo not drawn)	22	-4	8	0	9
O=C(C1CCCN1S(=O)(=O)c1ccc(Cl)s1)N1CCc2ccccc2C1 (stereo not drawn)	.	5	.	1	4
CC(=O)c1cccc(CN2CCCC(C(=O)Nc3cccc(-n4cccn4)c3)C2)c1 (stereo not drawn)	-3	-2	15	5	22*
COc1cc(/C=C2/C(=O)N(c3ccc(Br)cc3)N=C2C)cc(OC)c1OC	10	.	-2	.	.
COC(=O)[C@]12C[C@H](CC(=O)NCc3cccs3)C(=O)N(Cc3ccccc3)C1=C[C@H](C1CCCC1)O[C@@H]2C	.	5	.	1	5
Nc1c2c(nc3ccc(Br)cc13)N(c1ccccc1)CC2	26	1	20	-7	23*
Cc1nc(C)c(-c2csc(Nc3cccc(O)c3)n2)s1	1	1	39	1	4
COC(=O)[C@]12C[C@H](CC(=O)N3CCCC3)C(=O)N(CCC3=CCCCC3)C1=C[C@H](C1CCCC1)O[C@@H]2C	.	8	.	5	9
O=C(NCc1ccccc1)c1cccc(OCC(=O)N2CCN(C(=O)c3ccco3)CC2)c1	-1	8	22	21*	2
O=S(=O)(c1ccc2nc(N3CCN(c4ccccc4F)CC3)ccc2c1)N1CCCCC1	5	7	-2	18	-2
O=C(CSc1cc(Cl)ccc1Cl)N/N=C/c1ccc[nH]1	.	-3	.	0	-8
S=C(NCCc1ccccc1)N1CCCC1	.	2	-2	27*	0
Cc1c(NC(=O)/C(C#N)=C/c2ccc(-c3ccc(Cl)cc3)o2)c(=O)n(-c2ccccc2)n1C	6	8	18	22*	0
CCOC(=O)C1CSCCS(=O)(=O)N1Cc1ccc(F)cc1F (stereo not drawn)	.	-2	.	-2	6
Cc1ccc(N=C2NC(=O)CS2)cc1	3	-2	-7	-2	1
S=C(N/N=C/c1ccc2ncccc2c1)Nc1ccccc1	-3	-1	52	32*	8
COc1ccccc1C1C([N+](=O)[O-])=CC([N+](=O)[O-])=CN1C (stereo not drawn)	-7	-8	22	-11	0
CC(=O)CCC(=O)NC1CCCc2c1cnn2-c1ccc(C(C)(C)C)cc1 (stereo not drawn)	3	1	16	34*	0
